For assay [1], the system named is Wnt5a (protein binding on small-molecule microarray). As to the kind of experiment: small molecules binding Wnt5a protein – biophysical, small-molecule microarray, 635/667 nm fluorescence, primary screen (AID 1142).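 Further: fluorescence read at 667 nm with signal to noise per printed feature.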 As to conditions: 635 nm fluorescence, higher = more signal.
Assay [2] is described as follows: ATP-based viability of Huh7 replicon cells – cell-based, CellTiter-Glo luminescence, basal, 48 h, cytotoxicity control for HCV replication inhibitor project, primary screen (AID 1143).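 Further: Huh7 hepatoma cells carrying a hepatitis C replication reporter with no stimulus; test concentration not given here.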 To be noted: higher = more signal, called active from +8 up or from −8 down.
Assay [3] is described as follows: Pseudomonas biofilm growth suppression – PAO1 strain, BacTiter-Glo luminescence, LB-PBS, primary screen (AID 1144). To be noted: P. aeruginosa PAO1 biofilm, 12 h, higher = more signal.
Assay [4] is described as follows: basal CRE-LacZ reporter activity in PC12 – cell-based, unstimulated, primary screen (AID 1145). To be noted: no forskolin, luminescence, 4.5 h, higher = more signal, called active from +8 up or from −8 down.
A short description of assay [5]: forskolin-driven CRE-LacZ activity in PC12 – cell-based, CRE-LacZ reporter, forskolin-stimulated, primary screen (AID 1146).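 Further: PC12 cells with 6xCRE LacZ reporter stimulated by forskolin 10 µM; beta-galactosidase reporter signal reflecting CREB driven transcription.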 To be noted: luminescence, 4.5 h, higher = more signal, called active from +8 up or from −8 down.
For assay [6], the target named is Streptavidin (Streptomyces avidinii) (UniProt P22629). As to the kind of experiment: compounds binding control protein streptavidin – biophysical, small-molecule microarray, 635/667 nm fluorescence, artefact control for SMM compound annotation, primary screen (AID 1147).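 Further: signal reflects streptavidin binding to arrayed compounds as a control protein.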 As to conditions: higher = more signal.
Sequence of Streptavidin (Streptomyces avidinii) (P22629 whole entry, looked up): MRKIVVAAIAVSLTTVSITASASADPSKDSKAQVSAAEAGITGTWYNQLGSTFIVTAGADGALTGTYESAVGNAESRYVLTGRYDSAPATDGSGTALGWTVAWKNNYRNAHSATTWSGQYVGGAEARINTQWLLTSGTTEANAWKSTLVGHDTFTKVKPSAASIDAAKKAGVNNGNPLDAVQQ
Assay [7] can be described thus: probe aInhba binding on compound microarray – biochemical, small-molecule microarray, 635/667 nm fluorescence, primary screen (AID 1148).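 Further: score merges 667nm spot fluorescence with signal-to-noise for antibody binding to printed compounds.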 To be noted: higher = more signal.
For assay [8], the target named is Torsin-1A (Homo sapiens) (UniProt O14656). As to the kind of experiment: TOR1A wild-type binding on microarray – cell lysate, small-molecule microarray, lysate, 635/667 nm, primary screen (AID 1149). As to conditions: COS7 hTOR1A-WT lysate, 635 nm fluorescence, higher = more signal.
Sequence of Torsin-1A (Homo sapiens) (O14656 whole entry, looked up): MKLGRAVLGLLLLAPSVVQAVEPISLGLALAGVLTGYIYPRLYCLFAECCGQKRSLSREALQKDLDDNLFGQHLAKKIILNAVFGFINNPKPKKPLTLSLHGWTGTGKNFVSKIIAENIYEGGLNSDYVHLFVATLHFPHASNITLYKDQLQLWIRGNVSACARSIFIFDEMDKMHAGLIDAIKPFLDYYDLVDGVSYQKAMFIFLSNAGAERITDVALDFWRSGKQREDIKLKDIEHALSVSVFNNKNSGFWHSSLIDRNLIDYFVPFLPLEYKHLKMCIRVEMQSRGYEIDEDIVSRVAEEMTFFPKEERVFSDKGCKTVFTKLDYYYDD
Assay [9] shares this target. Briefly: torsin A mutant lysate binding on microarrays – cell lysate, small-molecule microarray, COS7 lysate, 635/667 nm fluorescence, primary screen (AID 1150).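 Further: score pools 667 nm emission and signal to noise measuring lysate protein binding.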 To be noted: COS7 hTOR1A mutant lysate, 635 nm fluorescence, higher = more signal.
The subject of assay [10] is Sonic hedgehog protein (Shh). As to the kind of experiment: Sonic hedgehog microarray binding compounds – biochemical, small-molecule microarray, 635/667 nm fluorescence, primary screen (AID 1151).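 Further: Shh protein binding to compounds spotted on small-molecule microarray slides; score combines spot fluorescence intensity with signal-to-noise across triplicate slides.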 To be noted: 635 nm fluorescence, higher = more signal.

Activity calls are given as the source filed them. Unless noted, how the calls were made is not given here.

For `COCCOC(=O)N1C(=O)[C@@]2(c3cc(C#CC4=CCCCC4)ccc31)[C@H](c1ccccc1OCCO)N1[C@H](c3ccccc3)[C@H](c3ccccc3)OC(=O)[C@H]1[C@@H]2C(=O)Nc1nc2ccccc2s1`, the composite z-score in [1] is 0.632; in [6], 0.827; in assay [7], 0.0497; in assay [8] it was 0.881; in [9], 0.344; in assay [10] it was 1.27. Besides, the z-score is -2.06 (inactive) in assay [2], 0.305 (inactive) in [3], -0.0526 (inactive) in assay [4] and 0.687 (inactive) in assay [5].
`[N-]=[N+]=NCc1ccccc1[C@@H]1OC(c2ccc(OCCCO)cc2)=N[C@]1(CCS(=O)(=O)c1ccccc1)C(=O)NCC(O)CO` (stereo not given in full): the composite z-score in [1] worked out at 0.541; in assay [6] it was 0.962; in [7], 0.0073; in [8], 1.05; in [9], 1.36; in assay [10], 0.0169. Also, the z-score in [2] was -0.866 (inactive); in assay [3] it was -0.701 (inactive); in assay [4], 1.71 (inactive); in assay [5], -1.17 (inactive).
`CC(c1ccccc1)C(O)C1C=CC2C(=O)N(c3ccccc3)C(=O)C2N1Nc1ccc([N+](=O)[O-])cc1` (stereo not given): the composite z-score amounted to 0.523 in assay [1]; 0.656 in assay [6]; 0.118 in assay [7]; 0.971 in [8]; 0.29 in [9]; 0.513 in assay [10]. The z-score was -0.664 (inactive) in [2], -1.53 (inactive) in [3], -0.48 (inactive) in assay [4] and 0.624 (inactive) in [5].
For `CN1C(=O)C2C=CC(C(O)COCc3ccccc3)N(N(c3ccccc3)c3ccccc3)C2C1=O` (stereo not given), the composite z-score in assay [1] is 0.124; in assay [6] it was 0.369; in assay [7], 0.0464; in [8] it was 0.346; in assay [9], 0.231; in assay [10], -0.386. Further, the z-score was -0.423 (inactive) in assay [2], -0.761 (inactive) in [3], -0.326 (inactive) in assay [4] and -0.637 (inactive) in assay [5].
With `CC=CC(O)C1C=CC2C(=O)N(c3ccccc3)C(=O)C2N1Nc1ccccc1F` (stereo not given), the composite z-score in assay [1] was 0.713; in assay [6], -0.0607; in [7], 0.572; in assay [8], 0.804; in assay [9], 0.42; in assay [10] it was -0.371. The z-score in [2] is -0.118 (inactive); in assay [3], 0.103 (inactive); in [4], 0.481 (inactive); in [5] it was 1.23 (inactive).
As to `COC(=O)Cn1c(C(=O)N(C)C)cc2c1C[C@H]1CN(C(=O)c3ccccc3)[C@@](Cc3ccc(F)cc3)(C(=O)OC)[C@@H]21`, the composite z-score in [1] was 0.398; in assay [6] it was 0.124; in [7], 0.382; in assay [8], 0.245; in [9], -0.068; in assay [10] it was -0.238. In addition, the z-score in assay [2] is -0.725 (inactive); in [3], -0.625 (inactive); in [4], 0.207 (inactive); in assay [5], -0.106 (inactive).
As to `[N-]=[N+]=NCc1ccccc1C[C@@]1(C(=O)NCc2ccccc2)N=C(c2ccc(OCCCO)cc2)O[C@@H]1c1ccccc1N=[N+]=[N-]`, the composite z-score is 0.122 in assay [1]; 1.2 in assay [6]; -0.003 in assay [7]; 0.0959 in assay [8]; 0.461 in assay [9]; -1.08 in [10]. The z-score in assay [2] is -3.96 (inactive); in [3] it was 0.0507 (inactive); in assay [4], 1.05 (inactive); in assay [5] it was -0.639 (inactive).
For `O=C1O[C@@H](c2ccccc2)[C@@H](c2ccccc2)N2[C@@H](c3ccc(O)cc3)[C@]3(C(=O)Nc4ccc(C#CC5(O)CCCCCC5)cc43)[C@@H](C(=O)NC[C@H](O)c3ccccc3)[C@H]12`, the composite z-score in assay [1] was 0.0895; in [6] it was -0.508; in [7], -0.0221; in assay [8], 0.0581; in assay [9], -0.135; in assay [10], 0.217. For the same compound, the z-score was -1.42 (inactive) in assay [2], -0.144 (inactive) in assay [3], -0.606 (inactive) in [4] and -0.448 (inactive) in assay [5].
Consider `CC1=C([C@H](O)CCc2ccccc2)[C@H](CO)[C@@H]2C(=O)N(C)C(=O)[C@@H]2C1`, for which the composite z-score in assay [1] is -0.124; in assay [6] it was 0.591; in assay [7], -0.218; in assay [8], 0.285; in [9], 0.0992; in assay [10], 0.656. Further, the z-score is -0.0547 (inactive) in assay [2], -0.518 (inactive) in assay [3], -0.321 (inactive) in assay [4] and -0.33 (inactive) in assay [5].
For the compound `CCC(CC)C(O)C1C=CC2C(=O)N(c3ccccc3)C(=O)C2N1Nc1ccc(C(C)C)cc1` (stereo not given), the composite z-score was 0.578 in [1]; 0.792 in [6]; -0.0021 in [7]; 0.393 in [8]; 0.41 in assay [9]; -0.0854 in assay [10]. In addition, the z-score in assay [2] is -0.382 (inactive); in [3] it was -0.0181 (inactive); in [4], -0.136 (inactive); in assay [5], -0.156 (inactive).
Turning to `COCCOC(=O)N1C(=O)[C@@]2(c3ccccc31)[C@H](C(=O)N1CCN(c3ncccn3)CC1)[C@H]1C(=O)O[C@H](c3ccccc3)[C@H](c3ccccc3)N1[C@@H]2c1ccc(O)cc1`, the composite z-score in [1] is 0.135; in [6], 0.284; in assay [7], -0.41; in assay [8] it was -0.396; in assay [9], -0.35; in [10], 1.07. The z-score in [2] was -2.65 (inactive); in [3], 0.0365 (inactive); in [4], 0.631 (inactive); in [5], -0.484 (inactive).
For the compound `CC(C)N1C(=O)C[C@@](C(=O)NCCCN(C)C)(c2ccc([N+](=O)[O-])cc2)[C@H]1c1ccc(CO)cc1`, the composite z-score in assay [1] was -0.0942; in assay [6] it was -0.36; in assay [7], -0.157; in [8], -0.0639; in assay [9], 0.46; in [10] it was 0.249. Moreover, the z-score in [2] is -1.38 (inactive); in assay [3], 0.574 (inactive); in assay [4], 0.764 (inactive); in [5], 0.0255 (inactive).
With `NC(=O)NCC#Cc1ccc2c(c1)[C@]1(C(=O)N2)[C@H](C(=O)O)[C@H]2C(=O)O[C@H](c3ccccc3)[C@H](c3ccccc3)N2[C@@H]1c1ccc(OCCO)cc1`, the composite z-score was 0.0755 in [1]; 1.15 in [6]; -0.102 in [7]; -0.0721 in assay [8]; 0.588 in assay [9]; 0.135 in assay [10]. The z-score is -0.175 (inactive) in assay [2], -0.015 (inactive) in assay [3], -0.195 (inactive) in [4] and -0.746 (inactive) in assay [5].

The record behind these values is PubChem BioAssay.
